Compounds with a hit are over-represented: about 9.6% of the library has one in this group of screens.
Autophagy mod – autophagy modulation, high-content screen; calls only at 10 µM (by protocol); actives 0.98% (n = 190,000); MEF GFP-LC3 puncta imaging; test concentration mostly 10 µM;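 active means percentage of spot-positive cells more than 3 SD above its plate mean, without a fluorescence outlier flag or 80% toxicity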;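 further: spot-positive cell cutoff set from DMSO-treated cells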
Ins promoter up – MIN6 insulin promoter up-regulation; MIN6 insulin promoter-GFP reporter, high-content imaging; stronger effect = higher value; z-score at 5 µM; actives 0.3% (n = 190,000);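 active means z-score above 3 at 5 µM with at least 500 cells counted in the well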
INS promoter inh – TRM-6 insulin promoter activity inhibition; TRM-6 cells (human fetal islet line), insulin promoter-eGFP reporter, imaging; reporter expression induced with tamoxifen; inhibition, % at 2 µM; actives 0.9% (n = 130,000); AID 1273;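 active means inhibition above the mean plus 3 SD, with well images judged a real hit on visual review, cut at about 60% in these data, passing the limit was not always enough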
bCat KO growth – beta-catenin-lacking colon tumor cell growth suppression; HCT116 beta-catenin knockout viability, CellTiter-Glo, 60 h; stronger effect = lower value; viability, % at 10 µM; actives 1.5% (n = 140,000); AID 818;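 active means viability at or under a set limit, the compound median less 4 SD, cut at about 6% in these data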;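 further: 0% = Hyamine 1622 control at 20 µM and 100% = untreated cell control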
HCT116 PTEN-null – growth suppressors of cells with PTEN tumor suppressor deletion. actives 1.2% (n = 140,000). viability, % at 10 µM. HCT116 PTEN-null viability, CellTiter-Glo, 60 h; stronger effect = lower value. AID 827;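 active means viability at or below a set limit, 4 SD under the median of all tested compounds, cut at about 3.7% in these data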;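 further: PTEN knockout HCT116 line with beta catenin targeted HCT116 as companion control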
Lmaj promast – reduces viability of Leishmania major promastigotes; AID 1063; actives 9% (n = 200,000); inhibition, % at 10 µM; resazurin fluorescence viability; in the data active means inhibition above about 50%;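 further: promastigotes grown with compound for 44 hours at 28 °C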
The depositor's hits bear a star; i = inactive; ? = inconclusive; . = not tested or not shown; + = active, no number.

SMILES	Autophagy mod	Ins promoter up	INS promoter inh	bCat KO growth	HCT116 PTEN-null	Lmaj promast
COc1ccc(-c2cc(-c3ccc(Br)cc3)nc3ncnn23)cc1OC	i	-1.31	-23.3	89.1	84.0	19.2
Cc1ccc(S(=O)(=O)N(C)c2ccccc2)cc1	i	-0.81	-6.5	87.6	90.7	7.0
C=CCSc1nc(N(CC)CC)c2sccc2n1	i	-1.02	43.3	76.4	97.8	2.4
CC(=O)c1ccc(N2CCN(S(=O)(=O)c3ccccc3)CC2)c(F)c1	i	0.13	.	.	.	-6.4
COc1ccccc1OCCC(=O)OCC(=O)Nc1ncc(Cl)cc1Cl	i	0.13	.	87.5	96.3	13.8
O=C(NCCN1CCOCC1)c1ccccc1-c1ccccc1	i	0.98	-40.0	85.3	96.3	-7.3
CSc1nncc(/C(C)=N\Nc2ccccc2C)n1	i	-0.54	7.2	80.3	76.8	-3.1
CC(=O)Nc1nnc(CSCc2ccc(F)cc2)s1	.	0.38	.	.	.	.
O=C1CN(C(=O)c2cc3ccccc3oc2=O)C(c2ccc(F)cc2)c2cc(Br)ccc2N1 (centres undefined)	+	0.76	-38.1	91.0	83.1	4.0
Nc1c(C(=O)NCCN2CCOCC2)c2nc3ccccc3nc2n1CCc1ccccc1	i	-1.07	.	42.6	21.8	69.6*
CC(=O)Nc1ccc(NC(=O)C(Sc2ccccc2)c2ccccc2)cc1 (centres undefined)	.	-0.35	.	.	.	.
CC(C)C[C@H](NC(=O)OC(C)(C)C)c1nnc(SCc2cccc(F)c2)o1	i	.	-48.4	70.5	72.1	68.5*
COCCNC(=O)c1cc2sc3ccccc3c2s1	i	0.63	.	101.3	90.4	-2.9
O=S(=O)(Nc1nc2ccccc2[nH]1)c1ccc(Cl)cc1	i	-0.65	.	90.0	89.9	57.2*
C=CCn1c(COc2ccccc2)nnc1SC(C)C(=O)N/N=C/c1cc(Cl)ccc1O (centres undefined)	i	-0.44	-66.7	13.1	10.7	97.6*
Cc1cccc(NC(=O)c2nc[nH]c2C(=O)Nc2ccccc2[N+](=O)[O-])c1	i	-1.09	25.0	79.5	72.7	56.9*
N#CC(C#N)=c1ccc2c(c1)NC1(CCCCC1)N=2	i	-0.59	.	1.4*	1.3*	99.7*
CC(C)(C)C1CCC2(CC1)NC(CO)(CO)CO2 (centres undefined)	i	.	28.6	82.1	91.0	1.7
Cc1cc(C)nc(NC(=NCCc2c[nH]c3ccccc23)NC(=O)Nc2ccccc2)n1	i	-2.12	.	33.6	25.3	72.6*
NNC(=O)c1cc(-c2cccs2)nc2ccccc12	.	-1.04	.	.	.	.
CC(=O)c1cccc(NC(=O)/C=C/c2ccc([N+](=O)[O-])s2)c1	i	?	i	.	.	14.9
Cc1ccc(N2C(=O)C3C(C2=O)C(C(=O)c2ccc(Cl)cc2)N2CCCC32)cc1 (centres undefined)	i	0.46	6.2	98.7	97.8	94.3*
O=C(O)c1csc(N/N=C/c2ccc(Br)cc2)n1	+	.	0.0	.	.	-5.1
CC(C)C(O)(CC#CCN1CCCC1)c1ccccc1 (centres undefined)	i	-1.26	-68.8	.	.	54.4*
Cc1ccc(C(=O)N/C(=C/c2ccc(-c3ccc(Br)cc3)o2)C(=O)NC2CCS(=O)(=O)C2)cc1 (centres undefined)	i	-0.53	-20.7	90.8	92.4	69.0*
SMILES	Autophagy mod	Ins promoter up	INS promoter inh	bCat KO growth	HCT116 PTEN-null	Lmaj promast
CCN1C(=O)/C(=C/C=C2/SCCN2C)SC1=S	i	1.71	.	95.7	.	-5.2
COc1cccc(NC(=O)c2ccc(CN3CCOCC3)cc2)c1	i	-0.57	-27.8	70.3	91.3	-0.7
O=C(Nc1nccs1)c1ccc2nccnc2c1	i	-0.2	.	82.5	88.7	-0.2
CCC1CSC(Nc2ccc(C(=O)/C=C/c3cccc(C)c3)cc2)=N1 (centres undefined)	i	-0.04	.	11.1	20.6	13.8
Cc1ccc(-c2nn3c(C)nnc3s2)cc1NC(=O)c1cccs1	i	0.61	-126.7	98.0	87.8	-1.0
OCCN1CCN(C(=S)c2ccc(Cl)cc2)CC1	i	0.04	40.0	102.6	98.9	47.2
CC(=O)Nc1cccc(-c2csc(Nc3ccc(Cl)cn3)n2)c1	i	-0.69	.	.	.	39.8
CCC(=O)N1CCc2cc(S(=O)(=O)CCC(=O)Nc3cccc(C)n3)ccc21	i	0.82	.	.	.	55.7*
O=C(c1ccc(-c2ccccc2)cc1)C1CCCN(C(=O)c2ccncc2)C1 (centres undefined)	+	-0.16	20.0	.	.	16.6
COc1ccc(CCNC(=O)C2CC3Cn4c(nc5cc(Cl)c(Cl)cc54)C3N2C)cc1 (centres undefined)	.	-0.67	.	.	.	.

Bioassay records (PubChem BioAssay)
